Some of the results follow. The source made the active and inactive calls.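 The calls were made as follows: active = signal increase whose fitted curve reaches an absolute level of 40 at a concentration under 10 µM; inactive = activity opposite to the expected increase, or the rest.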
Experiment: start codon recognition fidelity modulators – S. cerevisiae, UUG firefly luciferase, cherry-pick, set 2, dose response (AID 652061);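 also: 0% = median DMSO signal and 100% = twice the DMSO signal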
Conditions: luminescence, 4 h, 100% means double the DMSO signal; max activity: measured here: max activity, test 2, at 38 µM, test 2, stronger effect = higher value unless noted; series mostly up to 38 µM

SMILES	max activity	outcome
O=C1N=C(N2CCc3ccccc3C2)S/C1=C\c1ccc(O)cc1	7.99% [measured here: max activity, test 2, at 12 µM, test 2, stronger effect = higher value]	inactive
Cc1ccc(F)cc1NC(=O)Cc1nn(C)c(=O)c2ccccc12	-14.8% [measured here: max activity, test 2, at 12 µM, test 2, stronger effect = higher value]	inactive
CC(=O)N1CC(=O)N(CC(=O)Nc2ccc(Br)cc2)C1=S	9.59% [measured here: max activity, test 2, at 1.35 µM, test 2, stronger effect = higher value]	inactive
O=C(COc1ccc(Cl)cc1)NCc1nnc(SCC(=O)NCC2CCCO2)o1 (configuration not stated)	-8.21% [measured here: max activity, test 2, at 0.15 µM, test 2, stronger effect = higher value]	inactive
C[C@@H]1CN([C@@H](C)CO)S(=O)(=O)c2ccc(C#Cc3ccc(F)cc3)cc2O[C@H]1CN(C)C(=O)NC1CCCC1	10% [at 2.85 µM, test 1, stronger effect = higher value] (inactive)	
O=C(N[C@H]1CC[C@@H](CCNS(=O)(=O)Cc2ccccc2)O[C@H]1CO)c1ccccc1F	8.33% [at 0.035 µM, test 1, stronger effect = higher value] (inactive)	
COc1ccc(NC(=O)N(C)C[C@H]2OCCCC[C@@H](C)Oc3ccc(NC(=O)NC4CCCCC4)cc3C(=O)N([C@@H](C)CO)C[C@H]2C)cc1	8.38% [at 26 µM, test 1, stronger effect = higher value] (inactive)	
CCOC(=O)C(=Cc1ccccc1OC)C(=O)OCC	9.08% [measured here: max activity, test 2, at 0.15 µM, test 2, stronger effect = higher value]	inactive
CC(C)C#Cc1ccc2c(c1)O[C@@H](CN(C)C(=O)CN(C)C)[C@@H](C)CN([C@H](C)CO)S2(=O)=O	-9.02% [at 0.3 µM, test 1, stronger effect = higher value] (inactive)	
CC(=O)Nc1ccccc1-c1cn(CC(=O)N2CCOCC2)nn1	8.61% [at 75 µM, test 1, stronger effect = higher value] (inactive)	
COCCCNC(=O)Cn1cc(C(=O)C2CC2)c2ccccc21	-7.83% [measured here: max activity, test 2, at 1.35 µM, test 2, stronger effect = higher value]	inactive
Cc1c(Nc2cc(N3CCCC(C)C3)c3nonc3c2[N+](=O)[O-])c(=O)n(-c2ccccc2)n1C (configuration not stated)	9.02%	inactive
O=C(c1cccnc1)N1C[C@H]2[C@@H](c3ccccc31)[C@H](CO)N2C(=O)C1CC1	24.4% [at 0.035 µM, test 1, stronger effect = higher value] (inactive)	
CC1CCCN(S(=O)(=O)c2ccc(N(C(=O)c3cnccn3)C(C(=O)NC3CCCCC3)c3cccs3)cc2)C1 (configuration not stated)	-8.84% [measured here: max activity, test 2, at 0.05 µM, test 2, stronger effect = higher value]	inactive
COc1ccc(CCN2C(=O)[C@@]3(Cc4ccccc42)c2ccccc2C(=O)N(Cc2ccccc2C(F)(F)F)[C@H]3c2ccc(CO)cc2)cc1	5.62% [at 26 µM, test 1, stronger effect = higher value] (inactive)	
CCc1cccc(C)c1N(C(=O)Cn1c(CO)nc2ccccc21)C(C)COC (configuration not stated)	6.66% [measured here: max activity, test 2, at 12 µM, test 2, stronger effect = higher value]	inactive
C[C@@H]1CN([C@@H](C)CO)C(=O)c2cc(Br)cnc2O[C@@H]1CN(C)C(=O)C1CCCCC1	-6.87% [at 0.9 µM, test 1, stronger effect = higher value] (inactive)	
CC1CCC(NC(=O)C2c3ccccc3C(=O)N2Cc2ccc3c(c2)OCO3)CC1 (configuration not stated)	-4.01%	inactive
Cc1onc(-c2ccc(Cl)cc2)c1-c1ccnn1S(=O)(=O)c1ccc(Cl)cc1	13.9%	inactive
C#CCSc1nnc(-c2sc3ccccc3c2Cl)o1	6.33% [measured here: max activity, test 2, at 0.46 µM, test 2, stronger effect = higher value]	inactive

Reference: PubChem BioAssay AID652061 (Broad Institute, 2013)
